The record followed here is PubChem BioAssay AID463193 (University of Pittsburgh Molecular Library Screening Center, 2010).

The whole screen tested about 190,000 compounds, of which about 1,900 (1%) were called active.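 The calls were made as follows: active = percentage of spot-positive cells more than 3 SD above its plate mean, without a fluorescence outlier flag or 80% toxicity; inconclusive = no clear call, values can overlap the other calls; inactive = the rest.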 The full list was thinned out, with actives kept by preference.

The assay can be described thus: GFP-LC3 puncta formation changes – imaging, high-content, MEF GFP-LC3, primary screen (AID 463193).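 As to % cells with GFP-LC3 spots: spot-positive cell cutoff set from DMSO-treated cells.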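 As to toxicity: cell loss after 18 h compound exposure.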 The conditions noted are these: autophagy, at 10 µM; % cells with GFP-LC3 spots: stronger effect = higher value; toxicity: measured here: cell loss, nuclei count.
For `COc1ccc2cc(-c3[nH]ncc3CNCCn3nc(C)cc3C)ccc2c1`, the % cells with GFP-LC3 spots was 16.9% (inactive) and the toxicity is 22%.
As for `COc1ccc(CN(C)Cc2nc3cc(OC)c(OC)cc3c(=O)[nH]2)c(OC)c1`, the % cells with GFP-LC3 spots was 25% (inactive) and the toxicity is -8.88%.
Taken in the same sequence, the figures for `COc1ccc(N2CCN(C(=O)CNS(=O)(=O)c3ccc(C)c(C)c3)CC2)cc1` were 0.151% (inactive) and -10.1%.
The matching figures for `O=C(Cc1ccc(Cl)cc1)NCc1nc(-c2ccccc2)no1`: 1.76% (inactive) and 18%.
Take `Cc1cnc(C(=O)OCC(=O)NCCCc2ccccc2)cn1`: the % cells with GFP-LC3 spots was 19.9% (inactive) and the toxicity came to 14.4%.
Regarding `O=C(OCC1O[C@@H](OC(=O)c2cc(O)c(O)c(O)c2)[C@@H](OC(=O)c2cc(O)c(O)c(O)c2)[C@@H](OC(=O)c2cc(O)c(O)c(O)c2)[C@@H]1OC(=O)c1cc(O)c(O)c(O)c1)c1cc(O)c(O)c(O)c1` (stereo partly drawn), the % cells with GFP-LC3 spots was 0.427% (inactive) and the toxicity was -40.5%.
For `CCc1nn(-c2cc(Oc3cccc4ccccc34)nc(-c3ccccc3)n2)c(N)c1C#N`, the % cells with GFP-LC3 spots was 19.2% (active) and the toxicity came to -18%.
Turning to `O=C(Nc1ccc2oc(-c3ccc4ccccc4c3)nc2c1)c1cccs1`, the % cells with GFP-LC3 spots is 3.28% (active) and the toxicity is -13.1%.
With `COc1ccc(S(=O)(=O)Nc2c(C)n(C)n(-c3ccccc3)c2=O)cc1`, the % cells with GFP-LC3 spots was 4.67% (inactive) and the toxicity is 4.21%.
In the case of `Cc1ccc(S(=O)(=O)N2CCCC2C(=O)OCc2nc3sc(C)c(C)c3c(=O)[nH]2)cc1` (stereo not drawn), the % cells with GFP-LC3 spots was 7.41% (inactive) and the toxicity is 2.2%.
The matching figures for `COc1ccc(OC)c(NC(=O)CN2CCN(C(=O)c3ccco3)CC2)c1`: 0.967% (inactive) and 2.86%.
On to `COc1cccc(C(=O)Nc2ccc(N3CCCC3)cc2)c1`, for which the % cells with GFP-LC3 spots was 41.2% (active) and the toxicity is 21.3%.
Taken in the same sequence, the figures for `O=C(/C=C/c1cn(-c2ccccc2)nc1-c1ccc2c(c1)OCCO2)NCCCN1CCOCC1` were 1.77% (inactive) and -8.43%.
The matching figures for `CC1=NN(C(=O)CCc2ccccc2O)C(O)(C(F)(F)F)C1` (stereo not drawn): 3.31% (inactive) and -3.6%.
Regarding `CC(Oc1ccc(F)cc1F)C(=O)/C=C/N(C)C` (stereo not drawn), the % cells with GFP-LC3 spots was 6.77% (inactive) and the toxicity was 7.51%.
Taken in the same sequence, the figures for `CC(C)C(=O)Nc1c(O)c2ccccc2[nH]c1=O` were 0.457% (inactive) and 5.73%.
The matching figures for `COc1ccc(C(CC(=O)Nc2ccc(C)cc2)NC(=O)C(F)(F)F)cc1` (stereo not drawn): 6.89% (inactive) and -5.77%.
Taken in the same sequence, the figures for `COc1ccc(/C=C/C(=O)NC(=S)NN2CCCCC2c2cccnc2)cc1` (stereo not drawn) were 2.8% (inactive) and 2.51%.
As to `COc1cc2c(cc1OC)CC1(CCCCC1)N=C2`, the % cells with GFP-LC3 spots is 0.564% (inactive) and the toxicity was found to be -2.01%.
Taken in the same sequence, the figures for `Cc1ccc(NC(=O)CN2CCCCC2)c2c1CC(C)(C)O2` were 4.85% (inactive) and -23.6%.
Take `COc1ccc(-c2[nH]ncc2CN(C)Cc2cccnc2)c(F)c1`: the % cells with GFP-LC3 spots was 3.28% (inactive) and the toxicity was 15.9%.
The matching figures for `Cc1ccc(S(=O)(=O)C(C#N)c2nc3ccccc3nc2N2CCCC2)cc1C` (stereo not drawn): 8.97% (inactive) and -8.37%.
Taken in the same sequence, the figures for `CCSc1nc(C)nc2c1oc1ccccc12` were 7.02% (inactive) and 8.62%.
The matching figures for `Cc1ccc(/C=C/C(=O)Nc2ccc([N+](=O)[O-])c(NC(=O)/C=C/c3ccc(C)o3)c2)o1`: 55.6% (active) and 0.679%.
Consider `Cc1ccc2nc(-c3ccccn3)cc(C(=O)Nc3ccc4c(c3)OCO4)c2c1`, for which the % cells with GFP-LC3 spots was 4.19% (inactive) and the toxicity was found to be 13.2%.
The matching figures for `CCC(=O)Nc1cc(C(F)(F)F)ccc1N1CCCC1`: 0.264% (inactive) and -3.5%.
As to `O=C1/C(=C\c2cccnc2)CN(Cc2ccccc2)C/C1=C\c1cccnc1`, the % cells with GFP-LC3 spots was 52.1% (active) and the toxicity was -17.6%.
As for `CSc1ccc(/C=N\NC(=O)CC(=O)NC(C)C)cc1`, the % cells with GFP-LC3 spots was 3.73% (inactive) and the toxicity was 6.35%.
Consider `CCCCn1c(N)c(N2CCOCC2)c(=O)n(CC(=O)NCCc2ccccc2)c1=O`, for which the % cells with GFP-LC3 spots was 1.7% (inactive) and the toxicity was determined as 10.6%.
Taken in the same sequence, the figures for `O=C(CSc1nc(-c2ccco2)cc(C(F)(F)F)n1)N1CCc2ccccc2C1` were 0.274% (inactive) and -3.54%.
Taken in the same sequence, the figures for `O=C1Nc2ccccc2C12Nc1ccccc1S2` (stereo not drawn) were 6.3% (inactive) and -0.645%.
`O=C(CCCN1C(=O)/C(=C/c2ccccc2)SC1=S)Nc1ccc(O)cc1`: the % cells with GFP-LC3 spots is 5.17% (inactive) and the toxicity is 20.5%.
Regarding `CCc1cccc(NC(=O)CCC(=O)O)c1`, the % cells with GFP-LC3 spots was 4.04% (inactive) and the toxicity worked out at 8.61%.
In the case of `O=C(CSc1nc2[nH]ncc2c(=O)n1-c1ccccc1)N1CCCc2ccccc21`, the % cells with GFP-LC3 spots is 6.24% (inactive) and the toxicity is 17.2%.
Take `CCCOc1ccc(NC(=O)C2CCCNC2=O)cc1` (stereo not drawn): the % cells with GFP-LC3 spots is 12.2% (inactive) and the toxicity was -1.43%.
Taken in the same sequence, the figures for `COc1ccc(NC(=O)C(=O)NCC(=O)Nc2cccc(C(F)(F)F)c2)cc1` were 8.9% (active) and 11.1%.
The matching figures for `COc1ccc(CC(=O)Nc2ccc(-c3nnc(-c4ccc(C)cc4)o3)cc2)cc1`: 39.9% (active) and 9.61%.
The matching figures for `CC(Nc1nc(N2CCN(CCO)CC2)nc2ccccc12)c1ccccc1` (stereo not drawn): 30.9% (inactive) and 23.9%.
`COc1ccc(OC)c(NC(=S)N2CCc3ccccc3C2)c1`: the % cells with GFP-LC3 spots is 1.08% (inactive) and the toxicity was -17.2%.
Take `Cc1ccc(Nc2cc(C)nc3c(C)ccc([N+](=O)[O-])c23)cc1`: the % cells with GFP-LC3 spots was 9.29% (inactive) and the toxicity came out at 15.4%.
In the case of `O=C(O)CC(Cc1ccccc1)C(=O)Nc1ccc([N+](=O)[O-])cc1` (stereo not drawn), the % cells with GFP-LC3 spots is 1.42% (inactive) and the toxicity was -2.46%.
The matching figures for `CCOC(=O)c1cc(NC(=O)c2ccc(Cl)cc2)c(=O)oc1-c1ccccc1`: 15.9% (active) and -0.561%.
With `CC(NC(=O)Nc1ccccc1)C(c1cccs1)N1CCN(c2ccccc2)CC1` (stereo not drawn), the % cells with GFP-LC3 spots is 10.1% (inactive) and the toxicity turned out to be -0.847%.
`COc1cccc2sc(Nc3nc(C)c(C(C)=O)s3)nc12`: the % cells with GFP-LC3 spots was 21.8% (active) and the toxicity amounted to 46.9%.
